Data taken from PubChem BioAssay AID504884 (Broad Institute, 2011).
About 230 (0.064%) of roughly 360,000 compounds were called active. What follows is part of a selection rich in actives, with near analogues and random picks from the rest. Unmarked numbers belong to inactive results. No stated cut-off is given here; in the data, active means activity above about 50% (passing the limit was not always enough); inconclusive means no clear call, values can overlap the other calls.

These molecules were tested on DNA topoisomerase I (Yersinia pestis CO92) (assay: Yersinia pestis topoisomerase I inhibitors, primary screen, biochemical, cleavage product accumulation, plate reader, single point (AID 504884)). Settings: Y. pestis Topo-I cleavage product accumulation, at 10 µM, active compounds read high.
Molecule `CCOc1nnc(C)c2c(C)n(-c3cccc(Cl)c3)nc12` has an activity of 0.181%. `O=C1CSC(c2cccc(F)c2)N1c1ccccc1F` (stereo not given) gave an activity of -2.91%. `COc1ccc(CN2CCNC(=O)C2CC(=O)NCc2cn[nH]c2-c2ccccc2)c(F)c1` (stereo not given) gave an activity of 14.5%. `ClC1(Cl)CC1CSc1ncn[nH]1` (stereo not given) gave an activity of 4.63%. Work on `O=C(NCC(F)(F)F)Nc1nnc(C(F)(F)F)s1` yielded an activity of 11.4%. `CC1(C)c2[nH]c3ccccc3c2C[C@H]2C(=O)N(N)CC(=O)N21` gave an activity of -8.39%. In the case of `Cc1ccc(OCC(=O)Nc2ccccc2C(=O)NC2CC2)cc1`, the activity is reported as -5.78%. In the case of `C=C(C)CNc1cc(S(=O)(=O)N2CCOCC2)ccc1Oc1ccccc1`, the activity is reported as 23%. `CSc1ccccc1NC(=O)COC(=O)CCCOc1ccc(C)cc1` was tested, and the activity was 71.8% (active). With `COC(=O)[C@H](C)[C@H]1C[C@]1(C)[C@H](NC(=O)OCc1ccccc1)c1ccccc1` the activity was 16.4%. In the case of `CN(C(=O)COC(=O)CCCc1c[nH]c2ccccc12)c1c(N)n(Cc2ccccc2)c(=O)[nH]c1=O`, the activity is reported as 15%. Work on `COc1cc(NC(=O)C2=C(C)OCCS2)c(Cl)cc1C(=O)NCCN1CCN(C)CC1` yielded an activity of -0.826%. In the case of `C=CCN(C(=O)c1cc(C)cc(C)c1)C1(C(=O)Nc2ccccc2)CCN(C(C)C)CC1`, the activity is reported as -1.88%. `CCN1CCN(c2cc3nc(C)n(Cc4ccccc4)c(=O)c3cc2NC(=O)c2ccccc2F)CC1` gave an activity of 23.4%. `c1ccc2cc(CCCc3cc4ccccc4cn3)ncc2c1` was tested, and the activity was 54.9% (active). `O=C(CSc1ncnc2c1oc1ccccc12)NC1CCCC1` was tested, and the activity was 2.5%. Molecule `CC(=O)Oc1ccc(OC(C)=O)c2c1C1C=CC2CC1` has an activity of -5.11%. Molecule `CCc1ccccc1NC(=O)CCOc1ccccc1` has an activity of 2.54%. Work on `Cc1c(CCO)c(=O)[nH]n1C(=O)c1c(F)cccc1F` yielded an activity of 11.7%. Work on `Cc1nc(-c2ccc(F)cc2)c(CC(=O)N(C)CC(=O)Nc2c(C)cccc2C)s1` yielded an activity of 0.373%. `Cc1cccc(OC(=O)c2sc3ncn(C)c(=O)c3c2C)c1` was tested, and the activity was -1.35%. `Cc1c(NC(=O)C(C)OC(=O)c2c3c(nc4ccccc24)CCC(C)C3)c(=O)n(-c2ccccc2)n1C` (stereo not given) gave an activity of 3.41%. For `Cc1cccc(OP(=O)(Nc2c(C)n(C)n(-c3ccccc3)c2=O)Oc2cccc(C)c2)c1`, the activity was 25.5%. `Cc1cc(C(=O)O)c(S(C)(=O)=O)s1` gave an activity of -6.33%. `CC1Cc2cc(/C(O)=C3\C(=O)C(=O)N(Cc4cccnc4)C3c3ccccc3F)ccc2O1` (stereo not given) gave an activity of 2.42%.
